Compounds with a hit are over-represented: about 0.58% of the library has one in this group of screens.
CatB block – blocks human cathepsin B protease activity; purified cathepsin B, fluorogenic substrate, fluorescence; inhibition, %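 (tested at 10 µM)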; 63,000 tested, 0.1% active; in the data active = inhibition above about 21%;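 note: 0% = enzyme with no compound and 100% = no enzyme blank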
C1s inh – blocks human complement C1s protease activity; P09871; purified C1s, fluorogenic AMC substrate, pooled mixtures; 62,000 tested, 0.16% active; AID 538; mean inhibition % of two 10-compound mixtures (stronger effect = higher value), % at 5 µM (by protocol);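 active = inhibition above 20% in each of the two 10-compound mixture wells holding the compound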;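 note: 0% = enzyme wells lacking compound mixture and 100% = no-enzyme blank wells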
Target sequence (P09871 16-437 limits assumed): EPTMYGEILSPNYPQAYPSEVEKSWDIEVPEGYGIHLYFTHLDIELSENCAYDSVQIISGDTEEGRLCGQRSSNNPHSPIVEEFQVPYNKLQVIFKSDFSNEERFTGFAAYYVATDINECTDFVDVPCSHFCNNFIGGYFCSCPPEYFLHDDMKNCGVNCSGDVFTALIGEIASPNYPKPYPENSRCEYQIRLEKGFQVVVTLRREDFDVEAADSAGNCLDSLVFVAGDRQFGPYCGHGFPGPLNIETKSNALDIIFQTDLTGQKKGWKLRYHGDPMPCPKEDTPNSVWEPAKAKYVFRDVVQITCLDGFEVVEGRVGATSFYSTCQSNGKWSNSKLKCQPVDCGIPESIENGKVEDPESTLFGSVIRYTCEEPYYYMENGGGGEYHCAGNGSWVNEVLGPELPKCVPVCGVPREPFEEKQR
Target sequence (P09871 438-688 limits assumed): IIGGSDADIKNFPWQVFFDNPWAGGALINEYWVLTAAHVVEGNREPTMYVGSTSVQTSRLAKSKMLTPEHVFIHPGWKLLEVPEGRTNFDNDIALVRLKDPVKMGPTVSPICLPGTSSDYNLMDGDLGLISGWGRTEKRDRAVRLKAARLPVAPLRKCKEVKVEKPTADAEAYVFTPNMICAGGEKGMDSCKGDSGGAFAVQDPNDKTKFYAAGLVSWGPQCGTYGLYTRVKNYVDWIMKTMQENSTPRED
CatB mix inh – human cathepsin B inhibition by mixtures | 62,000 tested, 0.06% active | Purified cathepsin B, AMC dipeptide fluorescence, compound mixtures | inhibition, %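 (ten-compound pools at 5 µM per compound and 50 µM total)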; in the data active = inhibition above about 22%, passing the limit was not always enough; inconclusive = no clear call, values can overlap the other calls;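 note: 0% = enzyme without compound and 100% = no enzyme blank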
CatS block – blocks human cathepsin S protease activity; inhibition, %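 (tested at 5 µM per compound within 10-compound mixtures)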; P25774; recombinant cathepsin S, AMC dipeptide fluorescence, pooled mixtures; AID 501; 62,000 tested, 0.06% active; in the data active = inhibition above about 32%, passing the limit was not always enough; inconclusive = no clear call, values can overlap the other calls;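 note: 0% = enzyme without compound and 100% = blank without enzyme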
Cathepsin G inh – inhibitors of human cathepsin G; 62,000 tested, 0.2% active; inhibition, % at 5 µM (by protocol); purified enzyme, AMC-tetrapeptide fluorescence, pooled mixtures; P08311;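 active = inhibition above 20% in each of the two mixture wells holding the compound; inactive = inhibition of 20% or less in either well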;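 note: 0% = enzyme control without mixture and 100% = blank lacking enzyme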
CatL inh – inhibitors of human cathepsin L | purified cathepsin L, fluorogenic substrate, fluorescence | 58,000 tested, 0.17% active | inhibition, %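 (tested at 10 µM)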; in the data active = inhibition above about 45%;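 note: 0% = enzyme with no compound and 100% = no enzyme blank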
* = called active by the depositor; ? = inconclusive; . = no result shown.

SMILES	CatB block	C1s inh	CatB mix inh	CatS block	Cathepsin G inh	CatL inh
N#Cc1ccc(N2CCN(C(=O)c3cccc(F)c3)CC2)c(F)c1	7	-40	7	4	-2	9
CCOc1ccc(NS(=O)(=O)c2ccc(NS(C)(=O)=O)cc2)cc1	2	-8	4	-7	6	76*
CCc1cc(=O)oc2cc(C)cc(OC(=O)c3ccco3)c12	-7	38*	0	-4	18	10
Cc1ccc(Cn2c(-c3nonc3N)nc3ccccc32)cc1	22*	-117	-1	-13	-6	22
O=C(Cc1cccs1)N(c1ccccc1)C1C=CS(=O)(=O)C1 (stereo not given)	1	16	4	-15	9	14
C=COCCn1c(-c2nonc2N)nc2ccccc21	15	4	55*	?	6	86*
O=C(CSc1c2c(nc3ccc(Cl)cc13)CCCC2)N1CCN(C(=O)c2ccco2)CC1	1	5	3	6	8	8
C1CCC2(CC1)C1=C(CCCC1)Nc1nnnn12	2	3	0	1	7	0
CC(=O)OC1(C(F)(F)F)Oc2ccccc2NC1=O (stereo not given)	75*	-1	61*	22	-2	85*
COc1ccc(CNc2nc3c(c(C(F)(F)F)n2)CCCCC3)cc1	-1	14	1	-1	8	12
O=CN1CC(=O)N(c2ccccc2)c2c([nH]c3ccccc23)C1	2	6	2	-9	8	-7
COc1cccc(NC2=NCC(=O)N2Cc2cccs2)c1	-2	15	4	-1	12	73*
CCOc1ccc(C2/C(=C(/O)c3ccc(Cl)cc3)C(=O)C(=O)N2CCCN(C)C)cc1OC (stereo not given)	3	5	4	0	12	-3
COc1ccccc1C(=O)n1nc(-c2ccco2)nc1N	0	-5	1	10	13	8
Cn1ncc2c1ncn1c(-c3ccccc3Cl)nnc21	0	4	-4	3	9	-11
Cn1c(C(=O)NCCN2CCN(Cc3ccccc3)CC2)cc2c(=O)n(C)c3ccccc3c21	1	-5	-1	58*	-4	20
CCCc1[nH]nc2c1C1(C(=O)N(C(C)C)c3ccccc31)C(C#N)=C(N)O2 (stereo not given)	2	2	0	-2	7	5
COc1cccc(Cn2c(-c3nonc3N)nc3ccccc32)c1	39*	-1	15	-1	-1	50*
O=S(=O)(Nc1nnc(-c2ccccc2)s1)c1ccc(Cl)cc1	7	12	8	-1	8	105*
O=C(CNC(=O)c1ccco1)OC(C(=O)c1ccccc1)c1ccccc1 (stereo not given)	18	-9	?	0	-2	78*
Cc1cc(C)cc(C(=O)n2cnnc2N)c1	-2	9	-2	14	65*	10
CC(=O)NC(=O)NC1CSCC1OC(C)=O (stereo not given)	-2	58*	8	16	14	13
CC(=O)n1nc(-c2ccco2)nc1N	9	-40	6	9	-8	25
Cc1ccc(CNC(=O)Cn2c(=O)oc3ccccc32)o1	5	12	1	13	12	6
O=C(C1CCCN(S(=O)(=O)c2cccc3cccnc23)C1)N1CCc2ccccc21 (stereo not given)	2	-4	1	9	1	.
SMILES	CatB block	C1s inh	CatB mix inh	CatS block	Cathepsin G inh	CatL inh
Cc1ccc2c(c1)CC1(CN2C)C(=O)OC2(CCCCC2)OC1=O	0	2	-2	8	7	-3
CCn1c2ccccc2c2nnc(SCc3cc(=O)n4ccsc4n3)nc21	4	8	1	3	10	23
CCN1CCc2c(sc(N)c2C#N)C1	-5	-48	-1	-10	-6	-19
COc1cc(OC)cc(C(=O)Nc2ncc3c(n2)CC(C)CC3=O)c1 (stereo not given)	4	22*	5	11	17	-1
COc1nc(N(C#N)CC(N)=O)nc(N2CCCC2)n1	37*	-1	23*	-4	0	1
CC1CN(S(=O)(=O)c2ccc(C(=O)Nc3sc4c(c3C(N)=O)CCN(C)C4)cc2)CC(C)O1 (stereo not given)	1	-47	-5	1	-5	6
CCOc1ccc(CCNC(=O)Cn2c(-c3nonc3N)nc3ccccc32)cc1OCC	65*	-16	51*	3	-6	52*
COc1ccc(CCNC(=O)Cn2c(-c3nonc3N)nc3ccccc32)cc1OC	14	9	12	-7	10	10
O=C(c1cc2ccccc2oc1=O)N(Cc1ccc2c(c1)OCO2)Cc1ccco1	-2	13	2	-3	-6	-3
CC(=O)Nc1c(C(=O)c2ccccc2)oc2ccccc12	-2	-6	6	?	-5	104*
O=C(O)c1ccc2c(c1)C(=O)N(c1cc(C(=O)O)ccc1Br)C2=O	4	-1	5	19	-2	15
Cc1ccc(OCC(=O)Nc2ccc(N3CCOCC3)cc2)cc1	3	60*	2	-5	45	5
CCc1ccccc1N(C(=O)c1cccs1)C1C=CS(=O)(=O)C1 (stereo not given)	7	60*	3	11	15	7
CCC(=O)Nc1ccc(C(=O)Nc2ccc3c(c2)OCO3)cc1	1	21*	5	-6	16	-2
Nc1nonc1-c1noc(N2CCCCC2)n1	24*	2	6	0	5	36
CCOC(=O)c1cn2c3c(c(F)c(F)c(F)c3c1=O)SC(N1CCCC1)=N2	2	-3	-1	0	3	-25
COc1ccc(Cl)c(Cn2c(NCCCO)nc3c2c(=O)n(C)c(=O)n3C)c1	1	-28	1	5	2	57*
Cn1c(C(=O)NCCN2CCCCCC2)cc2c(=O)n(C)c3ccccc3c21	1	10	-1	69*	6	16
COc1ccccc1CNC(=O)CCn1c(=O)[nH]c2ccsc2c1=O	-2	3	7	9	2	3
Cc1cccn2c(=O)c3cc(C(=O)N4CCc5ccccc54)n(C)c3nc12	7	-48	-1	-2	1	7
COc1ccc(C(=O)c2no[n+]([O-])c2C(=O)c2ccc(OC)cc2)cc1	31*	6	37*	8	1	28
Cc1nccn1-c1cc(C(C)C)c(C#N)c2nc3ccccc3n12	-2	.	.	.	.	-5
COc1ccc(C(=O)CSc2nc(C)cc(=O)[nH]2)cc1	2	13	3	-11	12	4

High-throughput results (PubChem)
